Key:
Assay in all cases: DAPPL (digital affinity profiling via proximity ligation, sequencing); 10 mM Tris-HCl pH 7.5, 50 mM NaCl, 1 mM DTT, 4% glycerol, room temperature, 30 min; GST-TFs on glutathione beads, 16-mer random dsDNA library, 0.1% formaldehyde crosslink after washing; high values mean tight binding
Conditions in all cases: protein: recombinant; tags: N-terminal GST; dsDNA, one strand shown
ELK1 = target: T1, ELK1 (Homo sapiens, UniProt P19419 1-428)
T1 sequence: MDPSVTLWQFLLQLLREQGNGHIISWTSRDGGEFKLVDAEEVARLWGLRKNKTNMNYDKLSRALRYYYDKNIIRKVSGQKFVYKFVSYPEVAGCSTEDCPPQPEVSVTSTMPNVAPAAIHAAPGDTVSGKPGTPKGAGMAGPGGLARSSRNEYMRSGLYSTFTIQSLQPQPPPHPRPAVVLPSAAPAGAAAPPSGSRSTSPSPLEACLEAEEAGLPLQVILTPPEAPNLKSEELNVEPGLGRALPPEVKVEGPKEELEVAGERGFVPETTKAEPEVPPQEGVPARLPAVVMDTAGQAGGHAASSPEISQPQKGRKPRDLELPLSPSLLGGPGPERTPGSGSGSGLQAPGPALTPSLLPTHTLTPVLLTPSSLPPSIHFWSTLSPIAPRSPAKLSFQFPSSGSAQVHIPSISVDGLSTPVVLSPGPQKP
How it was run: (§1)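 Sequencing on an Illumina NextSeq500 followed washing, crosslinking with 0.1% formaldehyde, proximity ligation (BsaI/T4 ligase, 1 h, 37 °C) and PCR amplification of pools that had been incubated for 30 min at room temperature with 200 nmole of a random double-stranded 16-mer DNA library in Tris/NaCl/DTT/glycerol buffer. Each pool held DNA-barcoded human transcription factors, expressed in yeast as GST fusions and captured on glutathione beads, plus a tag-only sample. Binding signal is a hexamer's read frequency for a factor divided by its frequency in the tag-only sample.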

GABPA = target: T2, GABPA (Homo sapiens, UniProt Q06546 1-454)
T2 sequence: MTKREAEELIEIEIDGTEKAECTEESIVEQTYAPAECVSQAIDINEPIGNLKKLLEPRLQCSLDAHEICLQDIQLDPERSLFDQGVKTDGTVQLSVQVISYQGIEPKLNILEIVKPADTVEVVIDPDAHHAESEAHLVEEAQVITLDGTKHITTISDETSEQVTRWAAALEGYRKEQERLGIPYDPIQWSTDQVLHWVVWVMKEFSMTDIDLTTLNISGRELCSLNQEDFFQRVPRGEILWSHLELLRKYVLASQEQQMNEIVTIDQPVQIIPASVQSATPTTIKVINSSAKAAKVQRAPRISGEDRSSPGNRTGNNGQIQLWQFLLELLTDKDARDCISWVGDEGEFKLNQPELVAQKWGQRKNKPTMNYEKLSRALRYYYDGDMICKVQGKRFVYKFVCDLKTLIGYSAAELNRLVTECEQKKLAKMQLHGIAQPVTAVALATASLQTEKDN
How it was run: as §1

ELF1 = ELF1 (Homo sapiens, UniProt P32519 1-619)
How it was run: as §1

EHF = target: T3, EHF (Homo sapiens, UniProt Q9NZC4 1-300)
T3 sequence: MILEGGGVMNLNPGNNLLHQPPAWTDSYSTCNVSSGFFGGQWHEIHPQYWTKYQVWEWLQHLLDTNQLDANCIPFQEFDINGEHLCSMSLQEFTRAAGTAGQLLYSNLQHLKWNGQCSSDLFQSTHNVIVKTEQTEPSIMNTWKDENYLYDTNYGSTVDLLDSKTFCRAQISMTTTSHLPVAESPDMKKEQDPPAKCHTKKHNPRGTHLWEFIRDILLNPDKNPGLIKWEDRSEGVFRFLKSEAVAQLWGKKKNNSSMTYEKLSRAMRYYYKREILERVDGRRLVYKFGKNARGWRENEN
How it was run: as §1

SPIB = SPIB (Homo sapiens, UniProt Q01892 1-262)
How it was run: as §1

FEV = target: T4, FEV (Homo sapiens, UniProt Q99581 1-238)
T4 sequence: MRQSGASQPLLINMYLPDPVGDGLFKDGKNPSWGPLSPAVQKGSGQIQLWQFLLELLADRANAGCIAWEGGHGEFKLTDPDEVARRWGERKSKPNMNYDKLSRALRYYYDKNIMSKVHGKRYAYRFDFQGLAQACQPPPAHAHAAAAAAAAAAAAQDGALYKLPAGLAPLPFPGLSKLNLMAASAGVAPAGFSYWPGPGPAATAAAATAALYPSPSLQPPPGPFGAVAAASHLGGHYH
How it was run: as §1

ETV5 = ETV5 (Homo sapiens, UniProt P41161 1-510)
How it was run: as §1

ELF4 = ELF4 (Homo sapiens, UniProt Q99607 1-663)
How it was run: as §1

ELK4 = target: T5, ELK4 (Homo sapiens, UniProt P28324-2 1-405)
T5 sequence: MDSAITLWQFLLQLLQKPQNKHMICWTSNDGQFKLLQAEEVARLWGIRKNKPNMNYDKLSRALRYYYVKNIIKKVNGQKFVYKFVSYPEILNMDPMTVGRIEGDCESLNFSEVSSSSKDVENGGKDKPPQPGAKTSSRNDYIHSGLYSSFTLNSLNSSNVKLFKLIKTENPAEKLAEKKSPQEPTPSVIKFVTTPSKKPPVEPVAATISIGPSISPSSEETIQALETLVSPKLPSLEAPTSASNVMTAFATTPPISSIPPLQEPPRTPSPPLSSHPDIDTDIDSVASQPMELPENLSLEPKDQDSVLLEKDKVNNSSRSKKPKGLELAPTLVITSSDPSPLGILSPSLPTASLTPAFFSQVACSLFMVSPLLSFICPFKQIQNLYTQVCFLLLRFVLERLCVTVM
How it was run: as §1

ETV2 = target: T6, ETV2 (Homo sapiens, UniProt O00321 1-342)
T6 sequence: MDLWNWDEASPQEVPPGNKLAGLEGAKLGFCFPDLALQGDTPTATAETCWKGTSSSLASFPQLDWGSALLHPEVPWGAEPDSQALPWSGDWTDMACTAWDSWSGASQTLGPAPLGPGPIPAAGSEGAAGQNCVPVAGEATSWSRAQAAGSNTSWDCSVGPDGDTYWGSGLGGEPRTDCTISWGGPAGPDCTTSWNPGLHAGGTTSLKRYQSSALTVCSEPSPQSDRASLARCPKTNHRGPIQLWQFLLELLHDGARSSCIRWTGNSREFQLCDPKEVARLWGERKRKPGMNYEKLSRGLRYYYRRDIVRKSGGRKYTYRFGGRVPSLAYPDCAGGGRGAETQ
How it was run: as §1

ETV1 = ETV1 (Homo sapiens, UniProt P50549 1-477)
How it was run: as §1

ERF = target: T7, ERF (Homo sapiens, UniProt P50548 1-548)
T7 sequence: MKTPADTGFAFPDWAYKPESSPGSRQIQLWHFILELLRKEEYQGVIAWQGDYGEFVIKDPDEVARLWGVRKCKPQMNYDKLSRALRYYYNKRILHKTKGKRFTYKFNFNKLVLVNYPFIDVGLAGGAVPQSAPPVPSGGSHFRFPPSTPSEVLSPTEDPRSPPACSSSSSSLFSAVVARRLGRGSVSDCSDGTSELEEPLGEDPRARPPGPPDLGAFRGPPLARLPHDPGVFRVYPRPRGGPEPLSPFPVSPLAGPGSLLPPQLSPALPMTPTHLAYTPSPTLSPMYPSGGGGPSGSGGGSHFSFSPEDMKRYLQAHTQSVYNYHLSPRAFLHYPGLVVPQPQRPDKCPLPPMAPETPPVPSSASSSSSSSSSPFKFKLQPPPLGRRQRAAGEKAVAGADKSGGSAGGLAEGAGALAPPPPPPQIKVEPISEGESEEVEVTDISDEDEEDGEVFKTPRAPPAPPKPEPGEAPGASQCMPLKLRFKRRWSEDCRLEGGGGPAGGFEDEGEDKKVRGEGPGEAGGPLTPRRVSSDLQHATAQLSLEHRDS
How it was run: as §1

ETV3L = target: T8, ETV3L (Homo sapiens, UniProt Q6ZN32 1-361)
T8 sequence: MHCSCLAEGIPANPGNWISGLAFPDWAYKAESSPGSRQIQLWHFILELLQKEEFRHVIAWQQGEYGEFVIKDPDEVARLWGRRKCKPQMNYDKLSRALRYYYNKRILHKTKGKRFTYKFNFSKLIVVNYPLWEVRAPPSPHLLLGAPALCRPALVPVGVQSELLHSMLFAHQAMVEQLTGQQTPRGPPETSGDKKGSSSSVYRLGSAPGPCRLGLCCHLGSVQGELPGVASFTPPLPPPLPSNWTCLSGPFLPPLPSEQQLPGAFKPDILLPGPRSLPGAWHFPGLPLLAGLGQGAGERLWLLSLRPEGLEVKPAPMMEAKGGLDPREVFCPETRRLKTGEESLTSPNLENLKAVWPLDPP
How it was run: as §1

ETS2 = target: T9, ETS2 (Homo sapiens, UniProt P15036 1-469)
T9 sequence: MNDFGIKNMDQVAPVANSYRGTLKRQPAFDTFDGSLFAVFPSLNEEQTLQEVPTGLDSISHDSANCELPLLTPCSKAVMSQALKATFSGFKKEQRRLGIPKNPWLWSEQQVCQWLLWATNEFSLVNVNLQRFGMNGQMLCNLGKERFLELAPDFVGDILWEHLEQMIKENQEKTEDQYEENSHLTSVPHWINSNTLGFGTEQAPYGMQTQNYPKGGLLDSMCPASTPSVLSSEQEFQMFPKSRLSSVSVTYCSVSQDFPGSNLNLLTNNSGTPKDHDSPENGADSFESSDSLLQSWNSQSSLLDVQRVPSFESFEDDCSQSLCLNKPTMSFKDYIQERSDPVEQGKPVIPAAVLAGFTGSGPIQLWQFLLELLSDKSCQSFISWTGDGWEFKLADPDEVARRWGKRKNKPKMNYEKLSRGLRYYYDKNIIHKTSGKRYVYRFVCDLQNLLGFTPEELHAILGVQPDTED
How it was run: as §1

SPDEF = target: T10, SPDEF (Homo sapiens, UniProt O95238 1-335)
T10 sequence: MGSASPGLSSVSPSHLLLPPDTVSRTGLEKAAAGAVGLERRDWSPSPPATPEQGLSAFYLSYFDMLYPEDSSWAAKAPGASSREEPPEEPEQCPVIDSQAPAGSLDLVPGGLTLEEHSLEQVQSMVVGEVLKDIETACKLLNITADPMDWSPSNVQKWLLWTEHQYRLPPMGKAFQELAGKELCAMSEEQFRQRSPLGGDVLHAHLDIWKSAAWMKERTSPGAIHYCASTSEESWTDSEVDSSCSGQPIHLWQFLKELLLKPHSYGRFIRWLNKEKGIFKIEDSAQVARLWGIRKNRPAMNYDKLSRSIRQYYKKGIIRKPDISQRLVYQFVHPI
How it was run: as §1

ETV7 = target: T11, ETV7 (Homo sapiens, UniProt Q9Y603 1-341)
T11 sequence: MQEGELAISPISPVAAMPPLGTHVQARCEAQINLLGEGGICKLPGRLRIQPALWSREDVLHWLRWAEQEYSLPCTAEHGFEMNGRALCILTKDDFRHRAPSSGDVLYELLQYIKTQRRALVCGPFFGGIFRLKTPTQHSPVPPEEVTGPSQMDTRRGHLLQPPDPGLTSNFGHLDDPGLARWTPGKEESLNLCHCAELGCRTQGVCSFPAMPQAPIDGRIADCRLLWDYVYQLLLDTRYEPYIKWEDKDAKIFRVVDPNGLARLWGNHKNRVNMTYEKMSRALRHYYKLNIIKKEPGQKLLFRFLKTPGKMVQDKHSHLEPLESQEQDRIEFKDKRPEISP
How it was run: as §1

ETV3 = target: T12, ETV3 (Homo sapiens, UniProt P41162-2 1-143)
T12 sequence: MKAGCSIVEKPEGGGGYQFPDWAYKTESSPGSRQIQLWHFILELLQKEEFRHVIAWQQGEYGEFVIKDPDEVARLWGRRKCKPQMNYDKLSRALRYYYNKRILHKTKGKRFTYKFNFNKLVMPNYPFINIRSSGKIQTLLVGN
How it was run: as §1

ETV6 = ETV6 (Homo sapiens, UniProt P41212 1-452)
How it was run: as §1

ELF4, sequence (Q99607 whole entry): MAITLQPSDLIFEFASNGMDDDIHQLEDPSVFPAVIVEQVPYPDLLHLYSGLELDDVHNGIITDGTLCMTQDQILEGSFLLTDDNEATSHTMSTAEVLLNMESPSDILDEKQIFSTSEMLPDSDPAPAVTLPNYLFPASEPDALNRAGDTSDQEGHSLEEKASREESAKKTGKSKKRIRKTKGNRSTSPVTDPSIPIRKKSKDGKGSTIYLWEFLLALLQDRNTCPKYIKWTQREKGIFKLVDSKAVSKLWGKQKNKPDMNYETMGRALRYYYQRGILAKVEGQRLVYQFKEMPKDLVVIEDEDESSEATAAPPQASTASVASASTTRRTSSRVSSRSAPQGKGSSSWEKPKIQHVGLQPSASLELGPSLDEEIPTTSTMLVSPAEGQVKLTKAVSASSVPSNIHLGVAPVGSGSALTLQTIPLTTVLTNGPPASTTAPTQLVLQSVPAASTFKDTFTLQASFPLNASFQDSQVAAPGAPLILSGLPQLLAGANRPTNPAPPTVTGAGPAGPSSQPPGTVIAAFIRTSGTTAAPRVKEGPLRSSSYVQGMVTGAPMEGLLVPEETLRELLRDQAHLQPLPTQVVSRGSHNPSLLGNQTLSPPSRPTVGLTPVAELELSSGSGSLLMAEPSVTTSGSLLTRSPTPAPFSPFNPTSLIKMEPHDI
ETV1, sequence (P50549 whole entry): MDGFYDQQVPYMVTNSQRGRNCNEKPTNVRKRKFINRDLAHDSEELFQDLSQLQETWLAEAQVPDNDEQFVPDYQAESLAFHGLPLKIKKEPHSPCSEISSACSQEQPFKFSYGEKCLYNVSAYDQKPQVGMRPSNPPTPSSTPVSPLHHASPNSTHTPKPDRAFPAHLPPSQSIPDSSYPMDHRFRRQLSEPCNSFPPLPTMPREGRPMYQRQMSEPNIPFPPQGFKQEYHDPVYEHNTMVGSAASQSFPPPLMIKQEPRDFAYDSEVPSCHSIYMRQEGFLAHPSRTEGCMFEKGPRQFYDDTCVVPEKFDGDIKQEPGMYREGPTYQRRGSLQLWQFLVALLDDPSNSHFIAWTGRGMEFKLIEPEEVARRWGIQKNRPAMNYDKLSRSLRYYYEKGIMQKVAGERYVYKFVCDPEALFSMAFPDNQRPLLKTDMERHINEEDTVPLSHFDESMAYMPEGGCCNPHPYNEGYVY
SPIB, sequence (Q01892 whole entry): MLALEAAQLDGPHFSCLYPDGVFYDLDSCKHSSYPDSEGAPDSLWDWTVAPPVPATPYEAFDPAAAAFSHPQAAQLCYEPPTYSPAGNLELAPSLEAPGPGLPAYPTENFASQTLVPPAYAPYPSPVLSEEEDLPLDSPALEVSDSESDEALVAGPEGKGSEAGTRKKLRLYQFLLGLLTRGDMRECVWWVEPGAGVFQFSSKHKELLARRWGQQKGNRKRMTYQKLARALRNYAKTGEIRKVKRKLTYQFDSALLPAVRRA
ETV5, sequence (P41161 whole entry): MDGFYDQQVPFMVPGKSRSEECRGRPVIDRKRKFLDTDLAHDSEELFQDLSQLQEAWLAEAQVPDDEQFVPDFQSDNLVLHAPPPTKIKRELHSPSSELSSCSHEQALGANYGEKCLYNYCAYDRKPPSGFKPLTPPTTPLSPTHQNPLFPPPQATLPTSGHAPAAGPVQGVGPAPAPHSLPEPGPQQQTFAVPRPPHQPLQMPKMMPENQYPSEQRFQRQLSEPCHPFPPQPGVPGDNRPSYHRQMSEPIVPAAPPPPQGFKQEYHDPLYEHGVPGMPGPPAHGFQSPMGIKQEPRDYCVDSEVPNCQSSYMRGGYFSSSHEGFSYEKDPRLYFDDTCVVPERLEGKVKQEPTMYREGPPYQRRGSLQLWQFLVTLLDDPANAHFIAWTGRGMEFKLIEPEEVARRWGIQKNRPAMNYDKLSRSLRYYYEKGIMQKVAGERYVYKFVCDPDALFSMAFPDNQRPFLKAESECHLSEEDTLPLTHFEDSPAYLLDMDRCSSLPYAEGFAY
ELF1, sequence (P32519 whole entry): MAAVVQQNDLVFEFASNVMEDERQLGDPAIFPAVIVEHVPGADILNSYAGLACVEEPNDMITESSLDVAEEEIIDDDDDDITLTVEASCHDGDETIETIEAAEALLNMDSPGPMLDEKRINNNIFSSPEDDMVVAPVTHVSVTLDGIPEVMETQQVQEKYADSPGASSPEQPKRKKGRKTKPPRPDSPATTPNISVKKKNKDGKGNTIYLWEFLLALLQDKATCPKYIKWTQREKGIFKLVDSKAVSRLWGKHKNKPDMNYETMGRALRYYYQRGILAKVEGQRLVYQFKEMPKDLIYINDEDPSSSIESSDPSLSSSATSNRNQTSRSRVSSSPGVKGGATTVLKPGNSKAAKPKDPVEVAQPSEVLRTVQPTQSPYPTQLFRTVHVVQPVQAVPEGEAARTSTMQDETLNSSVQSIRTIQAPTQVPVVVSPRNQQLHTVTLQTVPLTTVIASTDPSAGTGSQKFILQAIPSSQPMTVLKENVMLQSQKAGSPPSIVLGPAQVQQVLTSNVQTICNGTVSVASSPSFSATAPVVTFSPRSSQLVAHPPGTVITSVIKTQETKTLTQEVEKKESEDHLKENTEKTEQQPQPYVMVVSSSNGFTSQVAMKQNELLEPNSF
ETV6, sequence (P41212 whole entry): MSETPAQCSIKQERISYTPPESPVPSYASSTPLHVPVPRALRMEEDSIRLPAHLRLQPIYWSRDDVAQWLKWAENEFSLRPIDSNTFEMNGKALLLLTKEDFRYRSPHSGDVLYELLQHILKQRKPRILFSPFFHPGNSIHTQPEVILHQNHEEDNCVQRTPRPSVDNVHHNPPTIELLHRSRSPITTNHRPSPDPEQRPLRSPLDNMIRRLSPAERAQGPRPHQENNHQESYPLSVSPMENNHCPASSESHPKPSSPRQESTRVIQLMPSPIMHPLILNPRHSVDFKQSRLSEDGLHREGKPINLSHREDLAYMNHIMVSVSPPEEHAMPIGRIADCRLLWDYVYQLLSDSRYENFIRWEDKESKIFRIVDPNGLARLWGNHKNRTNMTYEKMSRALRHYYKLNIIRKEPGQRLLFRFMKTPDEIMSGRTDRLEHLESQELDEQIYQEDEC

TTGTCA
binding signal (ELK1): 1.04 fold enrichment (6-mer frequency, TF over GST control)
binding signal (GABPA): 1.08 fold enrichment (6-mer frequency, TF over GST control)
binding signal (ELF1): 1.13 fold enrichment (6-mer frequency, TF over GST control)
binding signal (EHF): 1.11 fold enrichment (6-mer frequency, TF over GST control)
binding signal (SPIB): 1.21 fold enrichment (6-mer frequency, TF over GST control)
binding signal (FEV): 1.06 fold enrichment (6-mer frequency, TF over GST control)
binding signal (ETV5): 1.05 fold enrichment (6-mer frequency, TF over GST control)
binding signal (ELF4): 1.14 fold enrichment (6-mer frequency, TF over GST control)
binding signal (ELK4): 1.21 fold enrichment (6-mer frequency, TF over GST control)
binding signal (ETV2): 1.02 fold enrichment (6-mer frequency, TF over GST control)
binding signal (ETV1): 1.15 fold enrichment (6-mer frequency, TF over GST control)
binding signal (ERF): 1.3 fold enrichment (6-mer frequency, TF over GST control)
binding signal (ETV3L): 1.17 fold enrichment (6-mer frequency, TF over GST control)
binding signal (ETS2): 1.11 fold enrichment (6-mer frequency, TF over GST control)
binding signal (SPDEF): 1.06 fold enrichment (6-mer frequency, TF over GST control)
binding signal (ETV7): 1.2 fold enrichment (6-mer frequency, TF over GST control)
binding signal (ETV3): 1.16 fold enrichment (6-mer frequency, TF over GST control)
binding signal (ETV6): 1.07 fold enrichment (6-mer frequency, TF over GST control)

From publication PMC7862700, “An all-to-all approach to the identification of sequence-specific readers for epigenetic DNA modifications on cytosine”
